Inconclusive results are not listed. Calls of active or inactive are those of the source. Calls follow the shape of the dose curve; as a rule, active = well fitted antagonist curve with a large enough effect in the main read-out, with a control signal flat; inconclusive = small, poorly fitted or top-dose-only effect; inactive = no such curve, though single readings can be large or run the other way.
target: Neuropeptide S receptor (Homo sapiens) (UniProt Q6W5P4); experiment: Confirmation Concentration-Response Assay for Antagonists of the Neuropeptide S Receptor: Calcium Signal Transduction; settings: CHO-NPSR cells, NPS-induced calcium flux, FDSS; series mostly up to 19.3 µM
Excerpt: NIH Chemical Genomics Center [NCGC] NIH Molecular Libraries Probe Production centers Network [MLPCN] MLPCN Grant: X01-DA026210-01 Assay Submitter (PI): Heilig, Markus Alexander NCGC Assay Overview: Neuropeptide S receptor (NPSR), previously known as GPR154, is a recently de-orphanized G protein coupled receptor. Its endogenous ligand is the 20 amino acids peptide Neuropeptide S (NPS). […] NPS and its receptor are found in various tissues. Specifically they are highly expressed in brain areas that have been implicated in modulation of arousal, stress and anxiety. Central administration of NPS in mice produces an unusual profile of activity by inducing wakefulness and arousal, while at the same time suppressing anxiety. Therefore, NPSR may represent a novel drug target for the treatment of sleep and anxiety disorders. To identify NPSR antagonists, we developed a cell-based assay with transfected NPS receptor. NPS can stimulate the production of cAMP as well as release intracellular calcium in Chinese hamster ovary cells stably expressing NPS receptor. This change in intracellular calcium can be detected using a calcium indicator dye on a calcium imaging plate reader system (FDSS).
NCGC Assay Protocol Summary: A Chinese hamster ovary (CHO) cell line stably expressing the NPS receptor (CHO-NPSR) was obtained from Dr. Heilig lab at NIAAA and maintained in F-12 Kaighn's media (Invitrogen, Carlsbad, CA, 21127) supplemented with 10 % FBS, 100 units/ml penicillin, 100 ug/ml streptomycin and 250 ug/ml geneticin at 37C, 5% CO2 in a humidified atmosphere. Before the assay, aliquots of cells were frozen and stored at -135C. The assay was performed on a FDSS-7000 kinetic plate reader in 1536-well format. For both agonist (1-220s) and antagonist (221-400s) phases, the maximums of kinetic fluorescence responses were converted separately into text files using the instrument's software data export utility. Data for agonist response were normalized to the controls for basal activity (DMSO only) and 100% activation (NPS). […] AC50 values were determined from concentration-response data modeled with the standard Hill equation. NPS 1536-well FDSS assay protocol: (1) Frozen CHO-NPSR cells were thaw, washed once with fresh media and resuspended in F-12 Kaighn's media supplemented with 10 % FBS, 100 units/ml penicillin and 100 ug/ml streptomycin. Cells were plated at 3 ul/well (1200 cells) to black, clear-bottom, tissue-culture treated 1536-well plates, and then cultured at 37C, 5 % CO2 for 16 to 30 hours. (2) Add 3 ul of calcium dye (from High Performance PBX Calcium Assay Kit, BD Biosciences). The calcium dye was prepared according to the manufactory's instruction. (3) Incubation at 37C, 5 % CO2 for 60 to 120 min. (4) Load plates to FDSS-7000. The following steps were performed on FDSS-7000. (5) Record fluorescent background (Ex 480 nm, Em 520-560 nm) for 10 s. (6) Add 23 nl/well of compound in DMSO solution. The final titration for each compound was between 0.6 nM and 46 uM. Record agonist response for 210 s. (7) Add 2 ul of stimulation reagent (1X HBSS buffer, 0.1% BSA, 60 nM NPS). Record antagonist response for 140 s. Keywords: MLSMR, MLPCN, NIH Roadmap, qHTS, NCGC, NPS, Neuropeptide S Antagonists

Chain of Neuropeptide S receptor (Homo sapiens) (Q6W5P4 whole entry, looked up): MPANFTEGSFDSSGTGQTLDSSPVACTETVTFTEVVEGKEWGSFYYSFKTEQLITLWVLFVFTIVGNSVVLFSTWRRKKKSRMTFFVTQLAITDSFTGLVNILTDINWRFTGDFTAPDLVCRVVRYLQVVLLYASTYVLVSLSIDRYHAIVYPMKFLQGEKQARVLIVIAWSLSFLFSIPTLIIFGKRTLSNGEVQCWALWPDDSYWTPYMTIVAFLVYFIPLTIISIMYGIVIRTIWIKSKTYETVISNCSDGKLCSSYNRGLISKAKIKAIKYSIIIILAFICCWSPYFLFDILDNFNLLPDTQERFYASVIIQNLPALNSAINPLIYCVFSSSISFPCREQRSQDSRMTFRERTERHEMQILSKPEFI

Structure (SMILES) | Potency
CCOC(=O)c1c(-n2c(C)cc(C=C3C(=O)NC(=S)NC3=O)c2C)sc2c1CCCC2 | 2 µM (active)
CNc1ccc2oc(C[C@H]3O[C@@]4(CC[C@H]3C)O[C@H]([C@H](C)C(=O)c3ccc[nH]3)[C@H](C)C[C@H]4C)nc2c1C(=O)O | 0.0158 µM (active)
Cc1c(P(=S)(c2ccccc2)c2ccccc2)[n+]2ccccc2n1C | 0.2 µM (active)
Cc1cccc(N2C(=O)NC(=O)/C(=C\c3cnn(-c4ccccc4)c3)C2=O)c1 | 10 µM (active)
C=C(C=O)C[C@@H]1C[C@H](O)C2OC3C[C@]4(C)OC5/C=C\CC6OC7C(CC=CCC6OC5CCCC4OC3CC2O1)OC1CC2OC3CC(=O)OC3C[C@@H](C)C[C@@]2(C)OC1C[C@@H]7C (stereo not given in full) | 0.501 µM (active)
C[C@H]1CCCC(=O)CCCCCc2cc(O)cc(O)c2C(=O)O1 | inactive
C=CCN1C(=O)/C(=C/c2cccs2)C(=O)NC1=S | 11.2 µM (active)
C=C1C(=O)O[C@@H]2C[C@@H](C)[C@@H]3C=CC(=O)[C@@]3(C)[C@@H](OC(=O)CC(=O)O[C@H]3[C@@H]4C(=C)C(=O)O[C@@H]4C[C@@H](C)[C@@H]4C=CC(=O)[C@]43C)[C@H]12 | 0.0891 µM (active)
CC(=O)Nc1cc([As](=O)(O)O)ccc1O | inactive
Cc1cc(C=C2C(=O)NC(=S)NC2=O)c(C)n1-c1ccc2c(c1)OCO2 | 12.6 µM (active)

From PubChem BioAssay AID1489 (National Center for Advancing Translational Sciences (NCATS), 2009)
